Rows were chosen to be rich in hits. Some 2.8% of all compounds tested hit in one or more screens of this group.
GLP-1R inv ag: inverse agonists of human GLP-1 receptor; P43220; 410,000 tested, 1.6% active; Potency, µM (series often up to 38.3 µM), for inactives: top-dose activity change, negative = inhibition, usual class: inhibitors; HEK293 GLP-1R CRE-luciferase, luminescence, 24 h; GLP-1R form is constitutively active; also: % is scaled to controls: 0 for no effect and ±100 for the full control effect; nearly all actives have a fitted effect of over 55% in size
Target sequence (P43220 whole entry, looked up): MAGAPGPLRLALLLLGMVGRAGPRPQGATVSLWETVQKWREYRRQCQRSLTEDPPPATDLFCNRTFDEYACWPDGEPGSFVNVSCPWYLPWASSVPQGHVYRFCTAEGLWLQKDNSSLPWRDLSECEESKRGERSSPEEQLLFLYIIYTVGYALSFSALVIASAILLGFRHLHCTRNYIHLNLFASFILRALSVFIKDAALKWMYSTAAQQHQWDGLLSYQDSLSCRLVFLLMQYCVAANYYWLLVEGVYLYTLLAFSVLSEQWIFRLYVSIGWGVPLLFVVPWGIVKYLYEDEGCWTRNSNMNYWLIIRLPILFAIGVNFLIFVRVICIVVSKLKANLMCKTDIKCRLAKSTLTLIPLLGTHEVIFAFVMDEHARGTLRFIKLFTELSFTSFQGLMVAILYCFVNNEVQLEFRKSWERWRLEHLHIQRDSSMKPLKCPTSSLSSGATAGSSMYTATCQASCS
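HEK293 cells stably co-expressing a cAMP-responsive luciferase reporter and constitutively active GLP-1R were seeded, incubated 12 h, then exposed to compounds for 24 h at 37 C. Luminescence was read 12 min after detection reagent; inverse agonists lower signal.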
BRCA1 expr act: activators of BRCA1 expression; Potency, µM (series often up to 46.1 µM), inactives show top-dose activation, usual class: activators; AID 624202; 380,000 tested, 1.1% active; MCF7-BRCA1-FFLuc reporter, luminescence, 48 h; response scale: scaled: vehicle 0%, 10 µM genistein 100%; also: nearly all actives have a fitted effect of over 80% in size
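48 h compound treatment of MCF7-BRCA1-FFLuc cells (phenol-red free MEM, 37 °C), then 15 min with luciferase substrate and luminescence imaging.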
GLP1R ag: GLP-1 receptor (human) agonism. P43220. HEK293 GLP-1R CRE-luciferase, luminescence, 4-6 h; cells express a hypersensitive GLP-1R form. Potency, µM (highest dose often 45.6 µM), for the others: at the top dose activation, hits mostly activators. 380,000 tested, 0.007% active. AID 624172; also: % of control where 0% means no effect
Mito fusion act: mitochondrial division inhibition or fusion activation; 320,000 tested, 0.23% active; S. cerevisiae fusion-defective mutant growth rescue, CellTiterGlo 48 h; Potency, µM (series often up to 46.1 µM), for the others: at the top dose growth rescue (activation), most hits filed as activators; AID 485298; also: % of control where 0% means no effect; nearly all actives have a fitted effect of over 45% in size
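Read-out: ATP-based luminescence (CellTiterGlo, 10 min ambient) reporting growth of fusion-defective ts yeast after 48 hours at 37C on glycerol/ethanol YPEG medium in the presence of compound.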
HEK293 tox: cytotoxicity in counter-screen for GLP-1R inverse agonists; HEK293 cAMP-luciferase reporter cells, luminescence, 24 h; Potency, µM (top dose mostly 38.3 µM), without a hit: top-dose activity change, negative = inhibition, usual class: inhibitors; 410,000 tested, 0.13% active;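 also: loss of luciferase light is scored as toxicity; % is scaled to controls: 0 for no effect and ±100 for the full control effect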
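To flag toxic compounds, the library was rerun on cells for 24 hr at 37 deg C and 5% CO2. Viability-linked luminescence was captured 12 min after adding luciferase detection reagent.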
Starred values were filed as active, the others as inactive; [ ] = dose if it differs, or a comment. Calls follow the shape of the dose curve; as a rule, active = well fitted curve in the direction sought with a large enough effect; inconclusive = small, poorly fitted or top-dose-only effect, or another doubt; inactive = no such curve, though single readings can be large; an effect the other way counts as inactive or inconclusive. Potency is read from the fitted curve at half-maximal effect.

Screening CC(C)CC(=O)Nc1ccc2oc(-c3cccnc3)nc2c1 returned GLP-1R inv ag -3%, BRCA1 expr act inconclusive, GLP1R ag 8%, Mito fusion act 2% and HEK293 tox -20%.
Screening Cc1c(CCNC=O)cc(C)c2c3c(oc12)CCCC3 returned GLP-1R inv ag 32%, BRCA1 expr act 10µM*, GLP1R ag 22% and HEK293 tox -7%.
`O=C(O)c1cc(NC(=S)NC(=O)C(c2ccccc2)c2ccccc2)ccc1Cl` gave GLP-1R inv ag 0%, BRCA1 expr act 3%, GLP1R ag -3%, Mito fusion act -2% and HEK293 tox -11%.
`CSc1ncc(CN2CCCC(C(=O)c3ccc(C(C)(C)C)cc3)C2)cn1` (centres undefined) gave GLP-1R inv ag inconclusive, BRCA1 expr act inconclusive, GLP1R ag -8%, Mito fusion act 13µM* and HEK293 tox 0%.
Screening Nc1ccc(Oc2cc(N)cc(Oc3ccccc3)c2)cc1 returned GLP-1R inv ag inconclusive, BRCA1 expr act 7.1µM*, GLP1R ag inconclusive, Mito fusion act -28% and HEK293 tox 3%.
For COc1ccccc1N(C)S(=O)(=O)c1ccc(Cl)c(C(=O)NNC(=O)c2ccccc2O)c1 the results were GLP-1R inv ag 11µM*, BRCA1 expr act -33%, GLP1R ag -3%, Mito fusion act 3% and HEK293 tox -12%.
Screening Cc1ccnc(NCc2cc(C)ccc2O)c1 returned GLP-1R inv ag -12%, BRCA1 expr act 85%, GLP1R ag 1%, Mito fusion act -6% and HEK293 tox -1%.
CCn1nc(C)cc1C(=O)N1CCc2c([nH]c3ccccc23)C1c1cc(F)ccc1F (centres undefined) was read as GLP-1R inv ag 10µM*, BRCA1 expr act 42%, GLP1R ag 17%, Mito fusion act -7% and HEK293 tox -22%.
For O=C(NCc1ccncc1)Nc1ccc2c(c1)OCO2 the results were GLP-1R inv ag 8%, BRCA1 expr act 12%, GLP1R ag 8%, Mito fusion act 9% and HEK293 tox 2%.
`COc1ccc(C2CC(c3cccs3)=NN2C(=O)c2ccc(Br)o2)cc1` (centres undefined) gave GLP-1R inv ag 2%, BRCA1 expr act -34%, GLP1R ag 8%, Mito fusion act 18µM* and HEK293 tox -8%.
CCCOc1ccc(NC(=O)CC2C(=O)N(C)C(=S)N2Cc2cccs2)cc1 (centres undefined) was read as GLP-1R inv ag 7.9µM*, BRCA1 expr act -44%, GLP1R ag -7%, Mito fusion act 26% and HEK293 tox -19%.
Screening CN(C)S(=O)(=O)c1ccc(Cl)c(NC(=O)COC(=O)CNC(=O)c2ccco2)c1 returned GLP-1R inv ag 7%, BRCA1 expr act 9%, GLP1R ag 0%, Mito fusion act -6% and HEK293 tox 11%.
Screening O=C1[C@@H]2CSC(c3ccc(C(F)(F)F)cc3)N2C(=O)N1c1ccccc1 (some centres undefined) returned GLP-1R inv ag -21%, BRCA1 expr act 0%, GLP1R ag -1% and HEK293 tox -4%.
`O=C(NCc1ccc(Cl)c(Cl)c1)c1ccc2c(c1)OCO2` gave GLP-1R inv ag inconclusive, BRCA1 expr act 1%, GLP1R ag 2%, Mito fusion act 9% and HEK293 tox -5%.
COC(=O)c1ccc(Cn2c(SCc3ccccc3F)nc3ccncc32)cc1 was read as GLP-1R inv ag 7% and HEK293 tox 9%.
Screening O=S(=O)(Nc1nc2n(n1)C(c1ccc(F)cc1)C=C(c1ccccc1)N2)c1ccccc1 (centres undefined) returned GLP-1R inv ag 10% and HEK293 tox 174%.
For O=C(Nc1cccnc1)c1cc2c(ccc3ccccc32)o1 the results were GLP-1R inv ag 0%, BRCA1 expr act 13µM*, GLP1R ag 0%, Mito fusion act -7% and HEK293 tox -22%.
Cc1ccc(SCC(=O)NCCSC(C)(C)C)cc1 was read as GLP-1R inv ag -4%, BRCA1 expr act 8.9µM*, GLP1R ag 2%, Mito fusion act -3% and HEK293 tox 2%.
Screening CSCC(=O)N1CCc2ccc(NC(=O)c3ccccc3Cl)cc2C1 returned GLP-1R inv ag 24%, BRCA1 expr act 10µM*, GLP1R ag 9%, Mito fusion act 3% and HEK293 tox -18%.
Screening Cc1ccc(C)c(OCc2nc(-c3cccnc3)no2)c1 returned GLP-1R inv ag -7%, BRCA1 expr act 65%, GLP1R ag 7%, Mito fusion act 1% and HEK293 tox -3%.
`COc1ccc(NC(=O)c2ccc(Oc3ncccn3)cc2)cc1` gave GLP-1R inv ag -2%, BRCA1 expr act 8.9µM*, GLP1R ag -1%, Mito fusion act 1% and HEK293 tox -12%.
Screening COc1ccc(NS(=O)(=O)c2c(C(=O)N3CCCCCC3)c(C)n(C)c2C)cc1 returned GLP-1R inv ag inconclusive, BRCA1 expr act 14%, GLP1R ag -6%, Mito fusion act 8% and HEK293 tox 3%.
COc1cccc(C2c3[nH]c4ccccc4c3C[C@H]3C(=O)N(c4ccccc4C(=O)N4CCC[C@H]4C(=O)O)C(=O)N23)c1 (some centres undefined) was read as GLP-1R inv ag -5%, BRCA1 expr act 5%, GLP1R ag 0%, Mito fusion act 0% and HEK293 tox 3%.
For O=Cc1ccc(OCc2ccc3ccccc3c2)cc1 the results were GLP-1R inv ag inconclusive, BRCA1 expr act 4.5µM*, GLP1R ag 4%, Mito fusion act 1% and HEK293 tox 14%.
CCCCc1nc2cc(C(=O)N3CCCCC3COC)ccc2o1 (centres undefined) was read as GLP-1R inv ag -4%, BRCA1 expr act 40%, GLP1R ag 14%, Mito fusion act 1% and HEK293 tox -10%.
Screening O=[N+]([O-])c1ccccc1CSc1nnc2ccccn12 returned GLP-1R inv ag -11%[7.66 µM], BRCA1 expr act inconclusive, GLP1R ag 4%, Mito fusion act -2% and HEK293 tox -3%[7.66 µM].
`CCN(Cc1cnn(C)c1)C(=O)c1cc(COc2cc(C)c(Cl)c(C)c2)on1` gave GLP-1R inv ag inconclusive, BRCA1 expr act 0%, GLP1R ag 17%, Mito fusion act -2% and HEK293 tox -9%.
Cc1nc2cc(Nc3nnc(-c4ccccc4)c4ccccc34)ccc2n1C was read as GLP-1R inv ag -8%, BRCA1 expr act 4.5µM*, GLP1R ag 1%, Mito fusion act 0% and HEK293 tox -10%.
For O=C(c1cc2ccc3cccnc3c2[nH]1)N1CCN(c2ccc(Cl)cc2)CC1 the results were GLP-1R inv ag -1% and HEK293 tox 5%.

Screening data as filed in PubChem.
